SW480 rereplic = induces DNA re-replication in SW480 colon adenocarcinoma cells; hit rate 1.8% among 340,000; Potency, µM (highest dose often 46.1 µM), for the others: top-dose re-replication activation, actives largely listed as activators; SW480 DNA re-replication, Hoechst DNA content imaging, 48 h; note: % of control where 0% means no effect; nearly all actives have a fitted effect of over 55% in size
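Cells (250 per well) received 23 nL compound or DMSO by pin tool and were kept 48 hr at 37 C, 5% CO2. Nuclei were then stained with Hoechst for 40 min and scanned for DNA content.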
Gal4-VP16 FLuc = counter-screen for ROR gamma inhibitors: Gal4-VP16 reporter. Drosophila S2 Gal4-VP16 UAS-luciferase, luminescence, 20 h. Potency, µM (titrated, usually from 53.6 µM), without a hit: top-dose activity, negative = inhibition, usual class: inhibitors. hit rate 3.5% among 310,000;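 note: Gal4-VP16 expression switched on by copper sulfate through the metallothionein promoter; % is set by controls: 0 for no effect and ±100 for the full control effect; nearly all actives have a fitted effect of over 50% in size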
KB-V1 MDR tox = KB-V1 MDR subline cytotoxicity. hit rate 3.4% among 400,000. Potency, µM (doses to about 46.1 µM), usual class: cytotoxic. AID 1347076. KB-V1 MDR cells viability, CellTiter-Glo, 72 h; note: % is set by controls: 0 for no effect and ±100 for the full control effect; nearly all actives have a fitted effect of over 60% in size
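Drug-selected KB-V1 cells, grown in DMEM lacking phenol red with 10% FBS, receive compound titrations; after three days at 37 degrees C, surviving cell ATP is quantified by CellTiter-Glo luminescence and responses normalized and curve-fitted.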
MCF10A rerep = DNA re-replication induction in MCF 10a cells | AID 624296 | Potency, µM (highest dose often 46.1 µM), without a hit: at the highest dose activity, positive = re-replication, most hits filed as activators | hit rate 2.9% among 350,000 | MCF 10A DNA re-replication, Hoechst nuclear intensity, 48 h; note: % of control where 0% means no effect; nearly all actives have a fitted effect of over 50% in size
RORg inh = blocks mouse ROR gamma transcriptional activity; P51450; Drosophila S2 Gal4-RORgamma UAS-luciferase reporter, 20 h; Potency, µM (doses to about 53.6 µM), inactives show at the highest dose activity change, negative = inhibition, most hits filed as inhibitors; hit rate 5.4% among 310,000; AID 2551; note: % is set by controls: 0 for no effect and ±100 for the full control effect; nearly all actives have a fitted effect of over 60% in size
Target sequence (P51450 whole entry, looked up, the tested form may be a part): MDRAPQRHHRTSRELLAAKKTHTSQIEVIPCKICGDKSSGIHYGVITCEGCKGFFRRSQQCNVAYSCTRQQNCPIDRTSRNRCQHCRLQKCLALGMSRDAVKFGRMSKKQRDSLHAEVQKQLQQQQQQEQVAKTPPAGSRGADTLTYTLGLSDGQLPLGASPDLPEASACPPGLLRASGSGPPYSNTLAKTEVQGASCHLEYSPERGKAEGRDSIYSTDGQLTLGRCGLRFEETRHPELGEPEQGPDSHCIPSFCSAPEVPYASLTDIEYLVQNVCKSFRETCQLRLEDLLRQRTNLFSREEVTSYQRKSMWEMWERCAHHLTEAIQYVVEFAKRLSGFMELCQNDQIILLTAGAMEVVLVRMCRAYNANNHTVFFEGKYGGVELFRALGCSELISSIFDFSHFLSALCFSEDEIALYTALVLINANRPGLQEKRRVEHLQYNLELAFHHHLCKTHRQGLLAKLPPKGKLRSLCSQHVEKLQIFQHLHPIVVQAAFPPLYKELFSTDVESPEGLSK
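A Gal4/UAS one-hybrid system in insect cells: metallothionein-promoter Gal4–ROR gamma fusion plus Photinus luciferase reporter. Copper sulfate 700 uM final, 20 hr ambient incubation, luminescent detection after 10 min with reagent.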
KB-3-1 cytotox = kills parental KB-3-1 adenocarcinoma cells; KB-3-1 viability, CellTiter-Glo ATP luminescence, 72 h; Potency, µM (doses to about 46.1 µM), hits mostly cytotoxic; hit rate 1.4% among 400,000; note: % is set by controls: 0 for no effect and ±100 for the full control effect; nearly all actives have a fitted effect of over 60% in size
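KB-3-1 parental drug-naive adenocarcinoma cells in DMEM/10% FBS, incubated 72 h at 37 C with pin-transferred compounds across a concentration series. Viability by CellTiter-Glo luminescence; concentration-response curves fitted after normalization.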
An asterisk follows results filed as active; i = inactive; ? = inconclusive; . = no result shown; [ ] = dose if it differs, or a comment. Most compounds without a hit are left out; they make up all but 10% or so of the library. Calls come from the whole dose curve; as a rule, active = well fitted curve in the direction sought with a large enough effect; inconclusive = small, poorly fitted or top-dose-only effect, or another doubt; inactive = no such curve, though single readings can be large; an effect the other way counts as inactive or inconclusive. Potency is the fitted concentration of half-maximal effect.

SMILES	SW480 rereplic	Gal4-VP16 FLuc	KB-V1 MDR tox	MCF10A rerep	RORg inh	KB-3-1 cytotox
COc1cc2ccccc2cc1C(=O)N(CCN(C)C)c1nc2ccc(Br)cc2s1	23µM*	-3%	?	?	-22%	?
O=C(/C=C\c1ccccc1OC(=O)c1ccccc1F)c1cc2ccccc2o1	5%	0.32µM*	?	?	?	i
Cc1ccc(S(=O)(=O)COCCN2CCN(S(=O)(=O)c3ccc(C)cc3)CCC2=O)cc1	.	5%	.	.	10%	.
Cc1ccc(OCC(O)Cn2c(=N)n(Cc3ccccc3)c3ccccc32)cc1 (stereo not given)	?	-8%	16µM*	?	-40%	i
COc1ccccc1C(=O)NNC(=O)c1cccc(F)c1	?	10µM*	i	-25%	10µM*	i
Cc1cccc(NC(=O)CN2C(=S)NC(C)(C)CC2C)c1C (stereo not given)	2%	?	i	0%	?	i
O=C(NCCC1CCCCN1S(=O)(=O)c1ccc(F)cc1)C(=O)NCC1CCCO1 (stereo not given)	-3%	.	i	10%	.	i
CSc1nc(SCCO)c2sc3nc(-c4ccco4)c4c(c3c2n1)CC(C)(C)OC4	5%	-10%	i	13µM*	9%	?
COc1ccc(CN=C2NN=C(c3cccc(OC)c3)CS2)cc1	?	-23%	i	?	4%	i
FC(F)(F)c1ccccc1NC(=S)N1CCCCCC1	-3%	-7%	i	-2%	?	i
O=C(c1cccc(Cl)c1)N1CCN(Cc2ccc3c(c2)OCO3)CC1	-4%	5%	i	-5%	-5%	i
CC(C)Cc1ccc(-c2cc3nc(NCCCn4ccnc4)ccn3n2)cc1	.	.	i	.	.	i
N=c1oc2cc(O)ccc2cc1C(=O)Nc1nc2ccccc2s1	2.9µM*	4%	i	8.2µM*	-2%[10 µM]	i
COc1ccc(-c2nnc(NC(=O)c3ccc(S(=O)(=O)N4CCCc5ccccc54)cc3)o2)cc1	?	0.5µM*	?	-8%	0.28µM*	?
Cc1cccc2cc(CN(CC3CCCO3)C(=O)NC3CCCCC3)c(=O)[nH]c12 (stereo not given)	-13%	-6%	i	0%	16%	i
C[n+]1c(/C=C/c2ccnc3ccccc23)cc(/C=C/c2ccnc3ccccc23)c2ccccc21	.	.	i	.	.	i
CCOC(=O)c1c(NC(=O)c2ccccc2Cl)sc2c1CCc1ccccc1-2	-695%	1%	?	16µM*	4%	i
O=[N+]([O-])c1ccc(OC(F)F)c(/C=N/n2cnnc2)c1	3.3µM*	6%	?	0%	-5%	?
Nc1[nH]c(C(=O)c2ccccc2)c(-c2ccncc2)c1C(=O)NCCc1c[nH]c2ccccc12	.	.	i	.	.	i
Cc1cc(C(=O)N/N=C/c2c(C)n(C)c3ccccc23)n[nH]1	232%	0%	i	-2%	6%	i
O=C(Nc1cccc([S+](=O)([O-])Nc2ccccc2F)c1)c1ccccc1	.	.	i	.	.	i
CCOC(=O)N1CCN(C(=O)COc2cccc3c2CCN(Cc2cccc(C)c2)C3=O)CC1	2%	-2%	18µM*	10%	?	i

Screening data (PubChem)
